Assay results from PubChem BioAssay (Tox21).
Results filed as inconclusive are left out. Active and inactive are the calls of the source. Unless noted, the call rests on the fitted dose curve.

What was measured:
[1] = Nuclear factor erythroid 2-related factor 2/antioxidant responsive element (Nrf2/ARE) small molecule agonists: qHTS cell viability counter screen in human keratinocytes (AID 1919968; active means well fitted curve in the direction sought with a large enough effect in the repeat runs; an effect the other way counts as inactive or inconclusive; further: nearly all actives have a fitted effect of over 55% in size)
How it was run: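 In human HaCaT keratinocytes stably expressing an ARE-driven luciferase, compound exposure lasted 23 h at 37 C under 5% CO2. Viable cells are quantified with a protease-based fluorogenic reagent (CellTiter-Fluor) read 1 h after addition.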

[2] = Nuclear factor erythroid 2-related factor 2/antioxidant responsive element (Nrf2/ARE) small molecule agonists: luciferase reporter gene qHTS assay in human keratinocytes (AID 1919969); further: nearly all actives have a fitted effect of over 35% in size
[3] = biological target: Gonadotropin-releasing hormone receptor (Homo sapiens) (UniProt P30968); test: Human gonadotropin-releasing hormone receptor (GnRHR) small molecule agonists, calcium flux assay in GnRHR-HEK293 cells (AID 1920063); further: nearly all actives have a fitted effect of over 35% in size
Chain of Gonadotropin-releasing hormone receptor (Homo sapiens) (P30968 whole entry, looked up): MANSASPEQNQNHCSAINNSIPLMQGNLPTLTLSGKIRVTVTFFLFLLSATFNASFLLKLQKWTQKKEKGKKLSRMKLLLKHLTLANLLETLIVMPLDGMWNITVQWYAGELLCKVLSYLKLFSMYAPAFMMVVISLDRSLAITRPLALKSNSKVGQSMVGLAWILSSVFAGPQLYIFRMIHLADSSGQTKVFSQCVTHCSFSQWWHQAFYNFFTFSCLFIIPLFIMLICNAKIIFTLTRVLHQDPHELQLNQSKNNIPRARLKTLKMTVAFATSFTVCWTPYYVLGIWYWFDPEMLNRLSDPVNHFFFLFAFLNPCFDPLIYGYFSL
How it was run: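 Intracellular calcium rise is the read-out: engineered human GnRHR HEK293 cells, dye-loaded, are exposed to DMSO-dissolved compounds and fluorescence at Ex/Em 480/540 is tracked for 3 min.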

[4] = biological target: KiSS-1 receptor (Homo sapiens) (UniProt Q969F8); test: Human kisspeptin (KISS1R) small molecule agonists, calcium flux assay in KISS1R-HEK293 cells (AID 1920064; active means well fitted curve in the direction sought with a large enough effect in the repeat runs; an effect the other way counts as inactive or inconclusive)
Chain of KiSS-1 receptor (Homo sapiens) (Q969F8 whole entry, looked up): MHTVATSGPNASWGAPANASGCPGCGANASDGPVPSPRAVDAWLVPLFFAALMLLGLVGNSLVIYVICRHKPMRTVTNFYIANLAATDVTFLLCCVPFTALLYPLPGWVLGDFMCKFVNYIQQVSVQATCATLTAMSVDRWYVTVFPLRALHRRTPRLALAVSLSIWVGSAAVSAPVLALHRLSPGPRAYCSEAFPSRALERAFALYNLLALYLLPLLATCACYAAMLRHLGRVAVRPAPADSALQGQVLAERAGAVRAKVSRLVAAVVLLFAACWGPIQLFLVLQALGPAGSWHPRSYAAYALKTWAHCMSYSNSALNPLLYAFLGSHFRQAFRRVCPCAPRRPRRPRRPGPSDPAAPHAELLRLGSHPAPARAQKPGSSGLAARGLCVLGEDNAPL
How it was run: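 Concentration-response testing used 15 concentrations in triplicate on human KISS1R-expressing HEK293 cells. Calcium-dependent fluorescence (Ex/Em 480/540) was followed kinetically for 3 min after compound transfer.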

[5] = G protein-coupled receptor (GPCR) small molecule agonists, calcium flux assay: HEK293 wild type cell line counter screen (AID 1920065)
How it was run: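 Fluorescence intensity signals activation. After overnight (18 h) culture and a 1 h calcium dye load at 37 C, compounds are added by pin tool and the plate read at 480/540 nm for 3 min in 1 s steps.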

[6] = p53 small molecule agonists, cell-based qHTS assay with human liver microsomes: qHTS cell viability counter screen (AID 1963579); further: nearly all actives have a fitted effect of over 45% in size
How it was run: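 Seed p53RE-bla cells at 4,000 per well; incubate 5 h at 37 C; add compound, human liver microsomes and NADPH; incubate 16 h at 37 C; add CellTiter-Glo; after 30 min at room temperature, read luminescence.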

[7] = p53 small molecule agonists, cell-based qHTS assay with rat liver microsomes: qHTS cell viability counter screen (AID 1963580); further: nearly all actives have a fitted effect of over 45% in size
How it was run: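 Counter screen for cytotoxicity under metabolic activation: rat liver microsomes and NADPH, 0.5 mg/mL final each, added with compounds to p53RE-bla HCT-116 cells; 16 h at 37 C, then ATP luminescence read.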

[8] = p53 small molecule agonists, cell-based qHTS assay: qHTS cell viability counter screen (AID 1963581); further: nearly all actives have a fitted effect of over 45% in size
How it was run: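 Luminescence from CellTiter-Glo, reflecting ATP content, serves as the cytotoxicity measure; it is taken after the 2 h reporter substrate step in HCT-116 p53RE-bla cells dosed for 16 h at 37 C.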

[9] = biological target: 5-hydroxytryptamine receptor 2A (Homo sapiens) (UniProt P28223); test: 5-hydroxytryptamine receptor 2A (HTR2A) small molecule antagonists, cell-based qHTS assay (AID 1963586); further: nearly all actives have a fitted effect of over 45% in size
Chain of 5-hydroxytryptamine receptor 2A (Homo sapiens) (P28223 whole entry, looked up): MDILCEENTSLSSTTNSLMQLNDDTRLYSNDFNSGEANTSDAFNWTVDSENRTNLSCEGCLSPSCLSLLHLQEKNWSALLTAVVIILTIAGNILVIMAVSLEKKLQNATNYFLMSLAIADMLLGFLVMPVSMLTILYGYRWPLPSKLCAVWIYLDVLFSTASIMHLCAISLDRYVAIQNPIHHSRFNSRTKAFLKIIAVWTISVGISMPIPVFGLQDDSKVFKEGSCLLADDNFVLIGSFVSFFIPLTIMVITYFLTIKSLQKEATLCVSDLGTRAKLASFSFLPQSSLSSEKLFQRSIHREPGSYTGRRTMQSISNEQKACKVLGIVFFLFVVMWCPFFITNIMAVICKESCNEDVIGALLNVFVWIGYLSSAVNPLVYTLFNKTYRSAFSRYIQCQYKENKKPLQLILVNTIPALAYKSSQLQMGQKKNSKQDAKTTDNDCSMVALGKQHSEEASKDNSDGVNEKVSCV
How it was run: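 CHO cells stably expressing human HTR2A were plated for 18 h at 37 C, then loaded with calcium dye for 1 h. Compounds were preincubated 5 min at room temperature before DOI (4 nM solution) was added. Kinetic fluorescence was read for 3 min.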

[10] = biological target: 5-hydroxytryptamine receptor 2A (Homo sapiens) (UniProt P28223); test: 5-hydroxytryptamine receptor 2A (HTR2A) small molecule agonists, cell-based qHTS assay (AID 1963587); further: nearly all actives have a fitted effect of over 30% in size
How it was run: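 HTR2A-CHO cells, plated 18 h at 37 C/5% CO2, dye-loaded 1 h at 37 C; compounds in DMSO added by pin tool (agonist mode). Intracellular calcium flux read as kinetic fluorescence on FDSS over 2 min at 1 s intervals.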

[11] = biological target: Muscarinic acetylcholine receptor M1 (Homo sapiens) (UniProt P11229); test: Cholinergic receptor muscarinic 1 (CHRM1) small molecule antagonists, cell-based qHTS assay (AID 1963588); further: nearly all actives have a fitted effect of over 40% in size
Chain of Muscarinic acetylcholine receptor M1 (Homo sapiens) (P11229 whole entry, looked up): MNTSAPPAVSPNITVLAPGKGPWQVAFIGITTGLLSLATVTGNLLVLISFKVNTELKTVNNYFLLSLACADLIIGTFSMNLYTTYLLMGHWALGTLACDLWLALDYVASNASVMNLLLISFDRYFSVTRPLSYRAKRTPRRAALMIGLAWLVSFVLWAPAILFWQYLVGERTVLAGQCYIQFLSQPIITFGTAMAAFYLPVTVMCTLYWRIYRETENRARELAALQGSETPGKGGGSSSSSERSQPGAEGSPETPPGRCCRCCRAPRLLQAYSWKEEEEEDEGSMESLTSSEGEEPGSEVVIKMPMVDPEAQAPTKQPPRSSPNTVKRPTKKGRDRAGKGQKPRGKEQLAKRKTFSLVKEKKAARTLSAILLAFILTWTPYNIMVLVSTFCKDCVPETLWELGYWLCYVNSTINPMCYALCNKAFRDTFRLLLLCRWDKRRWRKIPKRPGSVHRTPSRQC
How it was run: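 Compounds were tested at 15 concentrations in three independent runs. Dye-loaded CHRM1-CHO cells were exposed 5 min at room temperature before stimulation by acetylcholine added at 50nM. Intracellular calcium was read kinetically on FDSS for 3 min.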

[12] = biological target: Muscarinic acetylcholine receptor M1 (Homo sapiens) (UniProt P11229); test: Cholinergic receptor muscarinic 1 (CHRM1) small molecule agonists, cell-based qHTS assay (AID 1963589); further: nearly all actives have a fitted effect of over 35% in size
How it was run: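 Fluorescent calcium dye reports M1 activation in stably transfected CHO cells. Compounds, 15 concentrations, added after 1 h dye loading at 37 C; kinetic reading at 1 sec intervals.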

[13] = cAMP Responsive Elements (CRE) small molecule agonists, cell-based qHTS assay (AID 1963590)
How it was run: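 Compound exposure lasted 3 h at 37 C/5% CO2 in CRE-bla HEK 293T cells grown in assay medium with 10% dialyzed FBS and 25 mM HEPES. Reporter signal came from LiveBLAzer B/G FRET substrate, 2 h, room temperature.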

[14] = biological target: Beta-2 adrenergic receptor (Homo sapiens) (UniProt P07550); test: Adrenergic beta2 receptor (ADRB2) small molecule agonists, cell-based qHTS assay (AID 1963593);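 further: CHO cells stably overexpressing human ADRB2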
Chain of Beta-2 adrenergic receptor (Homo sapiens) (P07550 whole entry, looked up): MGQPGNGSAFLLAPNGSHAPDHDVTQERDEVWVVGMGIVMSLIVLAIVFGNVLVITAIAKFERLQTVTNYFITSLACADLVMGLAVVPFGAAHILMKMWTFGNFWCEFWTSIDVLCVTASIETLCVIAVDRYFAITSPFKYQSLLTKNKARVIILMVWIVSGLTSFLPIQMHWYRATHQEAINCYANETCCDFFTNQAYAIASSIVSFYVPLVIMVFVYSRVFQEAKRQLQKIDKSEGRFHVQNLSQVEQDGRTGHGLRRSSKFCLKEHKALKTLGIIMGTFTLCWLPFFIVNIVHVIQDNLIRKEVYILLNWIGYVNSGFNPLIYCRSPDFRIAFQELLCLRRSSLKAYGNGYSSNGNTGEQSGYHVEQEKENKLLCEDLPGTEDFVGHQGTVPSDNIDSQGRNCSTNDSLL
How it was run: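 CHO cells stably over-expressing ADRB2 were plated overnight at 37C, then dosed with compounds plus a stimulation mix containing 100uM IBMX and 25uM Ro-20-1724 for 0.5hr at room temperature. cAMP was measured by HTRF competition, 1hr.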

[15] = biological target: D(2) dopamine receptor (Homo sapiens) (UniProt P14416); test: Dopamine D2 receptor (DRD2) small molecule agonists, cell-based qHTS assay (AID 1963594); further: nearly all actives have a fitted effect of over 35% in size
Chain of D(2) dopamine receptor (Homo sapiens) (P14416 whole entry, looked up): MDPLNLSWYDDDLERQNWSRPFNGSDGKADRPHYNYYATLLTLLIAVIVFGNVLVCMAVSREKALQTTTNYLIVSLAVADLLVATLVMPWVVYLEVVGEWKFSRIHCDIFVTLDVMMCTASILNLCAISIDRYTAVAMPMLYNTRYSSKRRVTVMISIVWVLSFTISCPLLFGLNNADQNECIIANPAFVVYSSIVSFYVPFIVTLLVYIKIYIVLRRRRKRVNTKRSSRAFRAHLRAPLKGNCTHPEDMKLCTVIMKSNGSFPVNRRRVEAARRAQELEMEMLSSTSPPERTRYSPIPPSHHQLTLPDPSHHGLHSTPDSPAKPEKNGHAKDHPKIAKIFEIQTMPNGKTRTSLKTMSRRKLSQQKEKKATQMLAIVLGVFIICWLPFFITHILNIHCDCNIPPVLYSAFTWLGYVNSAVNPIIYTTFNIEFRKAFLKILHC
How it was run: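 HEK293 cells stably expressing DRD2 were cultured 24 h at 37 C, then given Ro20-1724 (0.1 mM final) and compounds for 10 min at room temperature. NKH477 (200nM) was then added for 30 min. cAMP was read by HTRF.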

[16] = biological target: D(2) dopamine receptor (Homo sapiens) (UniProt P14416); test: Dopamine D2 receptor (DRD2) small molecule antagonists, cell-based qHTS assay (AID 1963595; active means well fitted inhibition curve with a large enough effect in the signal ratio in the repeat runs, with a control signal flat; the % refers to the signal ratio)
How it was run: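 Antagonist mode in DRD2-HEK293 cells: after compound addition with 0.1 mM Ro20-1724, cells received quinpirole (12 nM) and NKH477 (200 nM) for 30 min at room temperature; HTRF cAMP read after 1 h detection.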

[17] = biological target: Beta-2 adrenergic receptor (Homo sapiens) (UniProt P07550); test: Adrenergic beta2 receptor (ADRB2) small molecule antagonists, cell-based qHTS assay (AID 1963592); further: series mostly up to about 92 µM; nearly all actives have a fitted effect of over 50% in size
How it was run: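 Assay format: CHO-ADRB2 cells, 18-20hr seeding at 37C/5% CO2, then compound plus 1nM isoproterenol agonist mix for 0.5hr RT. Homogeneous time-resolved fluorescence cAMP detection after 1hr, expressed as 665/615 nm ratio.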

[18] = cAMP Responsive Elements (CRE) small molecule antagonists, cell-based qHTS assay (AID 1963591; active means well fitted inhibition curve with a large enough effect in the signal ratio in the repeat runs, not every such curve was filed as active; the % refers to the signal ratio)
How it was run: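 Stimulation used NKH477 at a final 0.25 uM for 3 h in compound-treated CRE-bla HEK293T cells, seeded 18 h beforehand. Reporter activity was measured with LiveBLAzer B/G FRET substrate after 2 h at room temperature.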

Measured: Potency

O=Cc1ccccc1Cl
not listed: [17] | [18]
inactive: all other assays above

CC(C)(C)Cl
not listed: [18]
inactive: all other assays above

O=C(O)C(c1ccc(Cl)cc1)c1ccc(Cl)cc1
not listed: [13] | [14]
inactive: all other assays above

O=C(O)c1ccc(O)c(O)c1
not listed: [14] | [17]
inactive: all other assays above

CC(C)(C)CCCCCCOC(=O)c1ccccc1C(=O)OCCCCCCC(C)(C)C
not listed: [17]
inactive: all other assays above

CCOC(=O)CC(C)C
not listed: [14] | [17]
inactive: all other assays above

CCCCN1C(=O)c2ccccc2C1=O
not listed: [14] | [18]
inactive: all other assays above

CC(C)(N)C#N
not listed: [14]
inactive: all other assays above
